Where a name gives a salt, the structure may show the parent alone.
Tests used:
Assay in all cases: phenotypically active (imaging signature differs from DMSO and reproducible) at any of 0.3-9 uM (binary (1 = active, 0 = inactive)); higher = active
Settings in all cases: treatment time: 24 h
A549-ACTB-RAB5A = system: A549-ACTB-RAB5A
Outline: (§1)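 Cells from fifteen gene-edited reporter lines (A549, HepG2 and WPMY1) were treated for 24 h at 0.3, 1, 3 or 9 µM and imaged live, four wells per condition. Features were normalised per well to solvent control wells. A condition deviated if ≥3 of 4 wells passed the 95th percentile of control Euclidean distances and was reproducible if its median replicate Pearson correlation beat the 95th percentile of non-replicates; phenotypic activity needed both.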

A549-CANX-COX4 = system: A549-CANX-COX4
Outline: as §1

A549-GM130-SQSTM1 = system: A549-GM130-SQSTM1
Outline: as §1

A549-TP53BP1-CLTA = system: A549-TP53BP1-CLTA
Outline: as §1

A549-TUBA1B-RELA = system: A549-TUBA1B-RELA
Outline: as §1

HepG2-ACTB-RAB5A = system: HepG2-ACTB-RAB5A
Outline: as §1

HepG2-CANX-COX4 = system: HepG2-CANX-COX4
Outline: as §1

HepG2-GM130-SQSTM1 = system: HepG2-GM130-SQSTM1
Outline: as §1

HepG2-TP53BP1-CLTA = system: HepG2-TP53BP1-CLTA
Outline: as §1

HepG2-TUBA1B-RELA = system: HepG2-TUBA1B-RELA
Outline: as §1

WPMY1-ACTB-RAB5A = system: WPMY1-ACTB-RAB5A
Outline: as §1

WPMY1-CANX-COX4 = system: WPMY1-CANX-COX4
Outline: as §1

WPMY1-GM130-SQSTM1 = system: WPMY1-GM130-SQSTM1
Outline: as §1

WPMY1-TP53BP1-CLTA = system: WPMY1-TP53BP1-CLTA
Outline: as §1

WPMY1-TUBA1B-RELA = system: WPMY1-TUBA1B-RELA
Outline: as §1

Measured: phenotypically active

O=c1ccc2ccc3occc3c2o1 [Angelicin]
inactive: A549-ACTB-RAB5A 0 | A549-CANX-COX4 0 | A549-GM130-SQSTM1 0 | A549-TP53BP1-CLTA 0 | A549-TUBA1B-RELA 0 | HepG2-ACTB-RAB5A 0 | HepG2-CANX-COX4 0 | HepG2-GM130-SQSTM1 0 | HepG2-TP53BP1-CLTA 0 | HepG2-TUBA1B-RELA 0 | WPMY1-ACTB-RAB5A 0 | WPMY1-CANX-COX4 0 | WPMY1-GM130-SQSTM1 0 | WPMY1-TP53BP1-CLTA 0 | WPMY1-TUBA1B-RELA 0

CC(C)[C@H]1C(=O)O[C@@H]2CCN3CC=C(COC(=O)[C@](C)(O)[C@@]1(C)O)[C@H]23 [Trichodesmine]
inactive: A549-ACTB-RAB5A 0 | A549-CANX-COX4 0 | A549-GM130-SQSTM1 0 | A549-TP53BP1-CLTA 0 | A549-TUBA1B-RELA 0 | HepG2-ACTB-RAB5A 0 | HepG2-CANX-COX4 0 | HepG2-GM130-SQSTM1 0 | HepG2-TP53BP1-CLTA 0 | HepG2-TUBA1B-RELA 0 | WPMY1-ACTB-RAB5A 0 | WPMY1-CANX-COX4 0 | WPMY1-GM130-SQSTM1 0 | WPMY1-TP53BP1-CLTA 0 | WPMY1-TUBA1B-RELA 0

CCOc1cc(C=O)ccc1O [Ethylvanilline]
inactive: A549-ACTB-RAB5A 0 | A549-CANX-COX4 0 | A549-GM130-SQSTM1 0 | A549-TP53BP1-CLTA 0 | A549-TUBA1B-RELA 0 | HepG2-ACTB-RAB5A 0 | HepG2-CANX-COX4 0 | HepG2-GM130-SQSTM1 0 | HepG2-TP53BP1-CLTA 0 | HepG2-TUBA1B-RELA 0 | WPMY1-ACTB-RAB5A 0 | WPMY1-CANX-COX4 0 | WPMY1-GM130-SQSTM1 0 | WPMY1-TP53BP1-CLTA 0 | WPMY1-TUBA1B-RELA 0

C=C(C)[C@H]1CN[C@H](C(=O)O)[C@H]1CC(=O)O [Kainic acid]
inactive: A549-ACTB-RAB5A 0 | A549-CANX-COX4 0 | A549-GM130-SQSTM1 0 | A549-TP53BP1-CLTA 0 | A549-TUBA1B-RELA 0 | HepG2-ACTB-RAB5A 0 | HepG2-CANX-COX4 0 | HepG2-GM130-SQSTM1 0 | HepG2-TP53BP1-CLTA 0 | HepG2-TUBA1B-RELA 0 | WPMY1-ACTB-RAB5A 0 | WPMY1-CANX-COX4 0 | WPMY1-GM130-SQSTM1 0 | WPMY1-TP53BP1-CLTA 0 | WPMY1-TUBA1B-RELA 0

N[C@@H]1C[C@H]1c1ccccc1 [Tranylcypromine hydrochloride]
inactive: A549-ACTB-RAB5A 0 | A549-CANX-COX4 0 | A549-GM130-SQSTM1 0 | A549-TP53BP1-CLTA 0 | A549-TUBA1B-RELA 0 | HepG2-ACTB-RAB5A 0 | HepG2-CANX-COX4 0 | HepG2-GM130-SQSTM1 0 | HepG2-TP53BP1-CLTA 0 | HepG2-TUBA1B-RELA 0 | WPMY1-ACTB-RAB5A 0 | WPMY1-CANX-COX4 0 | WPMY1-GM130-SQSTM1 0 | WPMY1-TP53BP1-CLTA 0 | WPMY1-TUBA1B-RELA 0

C/C(O)=C(/C#N)C(=O)Nc1cc(Br)ccc1Br
inactive: A549-ACTB-RAB5A 0 | A549-CANX-COX4 0 | A549-GM130-SQSTM1 0 | A549-TP53BP1-CLTA 0 | A549-TUBA1B-RELA 0 | HepG2-ACTB-RAB5A 0 | HepG2-CANX-COX4 0 | HepG2-GM130-SQSTM1 0 | HepG2-TP53BP1-CLTA 0 | HepG2-TUBA1B-RELA 0 | WPMY1-ACTB-RAB5A 0 | WPMY1-CANX-COX4 0 | WPMY1-GM130-SQSTM1 0 | WPMY1-TP53BP1-CLTA 0 | WPMY1-TUBA1B-RELA 0

CN1[C@@H]2CC(=O)C[C@H]1[C@H](O)C2 [6-Hydroxytropinone]
inactive: A549-ACTB-RAB5A 0 | A549-CANX-COX4 0 | A549-GM130-SQSTM1 0 | A549-TP53BP1-CLTA 0 | A549-TUBA1B-RELA 0 | HepG2-ACTB-RAB5A 0 | HepG2-CANX-COX4 0 | HepG2-GM130-SQSTM1 0 | HepG2-TP53BP1-CLTA 0 | HepG2-TUBA1B-RELA 0 | WPMY1-ACTB-RAB5A 0 | WPMY1-CANX-COX4 0 | WPMY1-GM130-SQSTM1 0 | WPMY1-TP53BP1-CLTA 0 | WPMY1-TUBA1B-RELA 0

COc1c2c(cc3c1OCO3)CC[N+](C)=C2 [Cotarnine chloride]
inactive: A549-ACTB-RAB5A 0 | A549-CANX-COX4 0 | A549-GM130-SQSTM1 0 | A549-TP53BP1-CLTA 0 | A549-TUBA1B-RELA 0 | HepG2-ACTB-RAB5A 0 | HepG2-CANX-COX4 0 | HepG2-GM130-SQSTM1 0 | HepG2-TP53BP1-CLTA 0 | HepG2-TUBA1B-RELA 0 | WPMY1-ACTB-RAB5A 0 | WPMY1-CANX-COX4 0 | WPMY1-GM130-SQSTM1 0 | WPMY1-TP53BP1-CLTA 0 | WPMY1-TUBA1B-RELA 0

O=C(O)CC[N+](=O)[O-] [3-Nitropropionic acid]
inactive: A549-ACTB-RAB5A 0 | A549-CANX-COX4 0 | A549-GM130-SQSTM1 0 | A549-TP53BP1-CLTA 0 | A549-TUBA1B-RELA 0 | HepG2-ACTB-RAB5A 0 | HepG2-CANX-COX4 0 | HepG2-GM130-SQSTM1 0 | HepG2-TP53BP1-CLTA 0 | HepG2-TUBA1B-RELA 0 | WPMY1-ACTB-RAB5A 0 | WPMY1-CANX-COX4 0 | WPMY1-GM130-SQSTM1 0 | WPMY1-TP53BP1-CLTA 0 | WPMY1-TUBA1B-RELA 0

N#CC(CCN1CCC(C(=O)O)(c2ccccc2)CC1)(c1ccccc1)c1ccccc1 [difenoxin]
inactive: A549-ACTB-RAB5A 0 | A549-CANX-COX4 0 | A549-GM130-SQSTM1 0 | A549-TP53BP1-CLTA 0 | A549-TUBA1B-RELA 0 | HepG2-ACTB-RAB5A 0 | HepG2-CANX-COX4 0 | HepG2-GM130-SQSTM1 0 | HepG2-TP53BP1-CLTA 0 | HepG2-TUBA1B-RELA 0 | WPMY1-ACTB-RAB5A 0 | WPMY1-CANX-COX4 0 | WPMY1-GM130-SQSTM1 0 | WPMY1-TP53BP1-CLTA 0 | WPMY1-TUBA1B-RELA 0

CC(C)C[C@H](CN)CC(=O)O [pregabalin]
inactive: A549-ACTB-RAB5A 0 | A549-CANX-COX4 0 | A549-GM130-SQSTM1 0 | A549-TP53BP1-CLTA 0 | A549-TUBA1B-RELA 0 | HepG2-ACTB-RAB5A 0 | HepG2-CANX-COX4 0 | HepG2-GM130-SQSTM1 0 | HepG2-TP53BP1-CLTA 0 | HepG2-TUBA1B-RELA 0 | WPMY1-ACTB-RAB5A 0 | WPMY1-CANX-COX4 0 | WPMY1-GM130-SQSTM1 0 | WPMY1-TP53BP1-CLTA 0 | WPMY1-TUBA1B-RELA 0

Fc1ccccc1C1=NCC(=S)N(CC(F)(F)F)c2ccc(Cl)cc21 [quazepam]
inactive: A549-ACTB-RAB5A 0 | A549-CANX-COX4 0 | A549-GM130-SQSTM1 0 | A549-TP53BP1-CLTA 0 | A549-TUBA1B-RELA 0 | HepG2-ACTB-RAB5A 0 | HepG2-CANX-COX4 0 | HepG2-GM130-SQSTM1 0 | HepG2-TP53BP1-CLTA 0 | HepG2-TUBA1B-RELA 0 | WPMY1-ACTB-RAB5A 0 | WPMY1-CANX-COX4 0 | WPMY1-GM130-SQSTM1 0 | WPMY1-TP53BP1-CLTA 0 | WPMY1-TUBA1B-RELA 0

Source: the supplement of paper PMC7411054
